The source of these data is PubChem BioAssay (Tox21).

The nature of assay [1]: qHTS assay for small molecules that induce genotoxicity in human embryonic kidney cells expressing luciferase-tagged ATAD5 (AID 651632). Further: nearly all actives have a fitted effect of over 15% in size. The procedure, abridged: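 Increased luciferase signal from ATAD5-tagged reporter cells indicates DNA-damage-driven ATAD5 induction. HEK293T cells are treated for 16 hr at 37C before detection with Amplite.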
In general terms: In qHTS, concentration-response curves come from the screen itself.

Assay [2] is described as follows: qHTS assay for small molecule agonists of the p53 signaling pathway - cell viability (AID 651633; calls by dose curve; further: nearly all actives have a fitted effect of over 30% in size; further: potency means the concentration at half of the fitted maximal effect). In short, it runs like this: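 p53RE-bla cells were treated with compound for 16 hours at 37 C. Cytotoxicity was then measured as CellTiter-Glo luminescence after 30 min at room temperature.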
Assay [3] can be described thus: qHTS assay for small molecules that induce genotoxicity in human embryonic kidney cells expressing luciferase-tagged ATAD5 - cell viability (AID 651634; calls by dose curve; further: nearly all actives have a fitted effect of over 25% in size). In short, it runs like this: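 Cytotoxicity counterscreen in HEK293T cells bearing an ATAD5-luciferase reporter: live-cell protease activity measured by CellTiter-Fluor fluorescence after 15.5 hr compound exposure.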

Assay [4] in a line: qHTS assay to test for compound auto fluorescence at 535 nm (green) in HepG2 cells (AID 720675).
Assay [5] is described as follows: qHTS assay to test for compound auto fluorescence at 460 nm (blue) in HEK293 cells (AID 720678). In short, it runs like this:
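HEK293 cells (2,000 per well, medium with 10% dialyzed FBS) attached for 4-5 hr at 37C, then received compound and stood overnight at 37C, 5% CO2. Blue fluorescence was read at Ex/Em 405/460 nm and expressed relative to triamterene.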

Assay [6] is described as follows: qHTS assay to test for compound auto fluorescence at 590 nm (red) in HEK293 cells (AID 720679). In short, it runs like this:
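HEK293 cells (2,000/well, medium with 10% dialyzed FBS) attached for 4-5 hr at 37C, received 23 nL compound and were incubated overnight at 37C, 5% CO2. Red fluorescence was then read at 540/590nm Ex/Em, referenced to Rose Bengal sodium.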

Assay [7] can be described thus: qHTS assay to test for compound auto fluorescence at 535 nm (green) in HEK293 cells (AID 720680).
Assay [8] can be described thus: qHTS assay to test for compound auto fluorescence at 460 nm (blue) in HEK293 cell free culture (AID 720681). In short, it runs like this:
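Compounds were added to cell-free DMEM with 10% FBS and fluorescence read directly. The blue channel used 405 nm excitation and 460 nm emission, with triamterene as the reference fluorophore.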

Assay [9] can be described thus: qHTS assay to test for compound auto fluorescence at 535 nm (green) in HEK293 cell free culture (AID 720682). In short, it runs like this: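 Using fluorescein as calibrant, autofluorescence was quantified at 485/535 nm in cell-free DMEM containing 10% FBS after pintool addition of compound or vehicle.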
Assay [10] can be described thus: qHTS assay to test for compound auto fluorescence at 590 nm (red) in HEK293 cell free culture (AID 720683). The procedure, abridged: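 Cell-free wells of DMEM with 10% FBS received compound, and intrinsic fluorescence was read at excitation/emission 540/590 nm. Values expressed as equivalence to Rose Bengal sodium.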
Assay [11] is described as follows: qHTS assay to test for compound auto fluorescence at 460 nm (blue) in HepG2 cell free culture (AID 720685). In short, it runs like this:
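Compound (23 nL) or DMSO pinned into cell-free MEM with 10% FBS; blue fluorescence read at 405/460 nm excitation/emission, expressed as auto-fluorescence equivalency to triamterene.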

Assay [12] in a line: qHTS assay to test for compound auto fluorescence at 535 nm (green) in HepG2 cell free culture (AID 720686).
The nature of assay [13]: qHTS assay to test for compound auto fluorescence at 460 nm (blue) in HepG2 cells (AID 720687). In short, it runs like this: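 HepG2 cells in MEM with 10% FBS, attached overnight at 37 C, were exposed to compound or DMSO for 1 hr at 37 C, 5% CO2. Blue fluorescence was read at 405/460 nm, with triamterene as reference fluorophore.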
Assay [14] is described as follows: qHTS assay for small molecule disruptors of the mitochondrial membrane potential - cell viability (AID 720634; calls by dose curve; further: nearly all actives have a fitted effect of over 20% in size; further: potency means the concentration at half of the fitted maximal effect). In short, it runs like this: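 After overnight attachment at 37 C, HepG2 cells received compound or DMSO vehicle for 1 hr. Viability is then taken from ATP-driven luminescence following a 30 min room-temperature CellTiter-Glo step.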
The nature of assay [15]: qHTS assay for small molecule disruptors of the mitochondrial membrane potential (AID 720635). Further: potency means the concentration at half of the fitted maximal effect. In short, it runs like this:
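HepG2 cells exposed to compound 1 hr at 37C, then Mito-MPS dye 30 min. Ratio read of aggregate (540/590 nm) versus monomer (490/535 nm) fluorescence.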

A short description of assay [16]: qHTS assay to test for compound auto fluorescence at 590 nm (red) in HepG2 cell free culture (AID 720684). In short, it runs like this:
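Compounds are added to culture medium (MEM, 10% FBS) lacking cells, then fluorescence is read at excitation 540 nm, emission 590 nm, with Rose Bengal sodium as the equivalency standard.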

Assay [17] addresses Glucocorticoid receptor (Homo sapiens) (UniProt P04150). Nature of the assay: qHTS assay to identify small molecule agonists of the glucocorticoid receptor (GR) signaling pathway (AID 720691; active means well fitted activation curve with a large enough effect in the signal ratio in the repeat runs, not every such curve was filed as active; the % refers to the signal ratio). The conditions noted are these: GR-bla HeLa, beta-lactamase reporter ratio, 18 h; activation: at 62.4 µM (top of the series). The procedure, abridged:
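Agonist mode in a HeLa line carrying a GRE-controlled beta-lactamase reporter. Compounds act for 18 h at 37 C before a 2 h room-temperature FRET substrate step and fluorescence reading.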

For assay [18] the target is unchanged. In words: qHTS assay to identify small molecule antagonists of the glucocorticoid receptor (GR) signaling pathway (AID 720692; active means well fitted inhibition curve with a large enough effect in the signal ratio in the repeat runs, not every such curve was filed as active; the % refers to the signal ratio). The procedure, abridged: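 Cells plated, rested 4 h at 37 C/5% CO2; compounds in DMSO pin-transferred; dexamethasone added to 5 nM final; 18 h at 37 C; B/G FRET substrate added, 2 h room temperature; fluorescence measured.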
Assay [19] is described as follows: qHTS assay to test for compound auto fluorescence at 590 nm (red) in HepG2 cells (AID 720674). The procedure, abridged:
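Fluorescence at 590 nm emission following 540 nm excitation was recorded from HepG2 wells one hour after compound transfer, with DMSO-only wells as vehicle and Rose Bengal sodium equivalency as the scale.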

Results filed as inconclusive are left out. Calls of active or inactive are those of the source. Unless noted, the call rests on the fitted dose curve; in most records, active means well fitted curve in the direction sought with a large enough effect in the repeat runs; inconclusive means weak or mixed curves; inactive means no such curve, though single readings can be large; an effect the other way counts as inactive or inconclusive.

Sequence of Glucocorticoid receptor (Homo sapiens) (P04150 whole entry, looked up): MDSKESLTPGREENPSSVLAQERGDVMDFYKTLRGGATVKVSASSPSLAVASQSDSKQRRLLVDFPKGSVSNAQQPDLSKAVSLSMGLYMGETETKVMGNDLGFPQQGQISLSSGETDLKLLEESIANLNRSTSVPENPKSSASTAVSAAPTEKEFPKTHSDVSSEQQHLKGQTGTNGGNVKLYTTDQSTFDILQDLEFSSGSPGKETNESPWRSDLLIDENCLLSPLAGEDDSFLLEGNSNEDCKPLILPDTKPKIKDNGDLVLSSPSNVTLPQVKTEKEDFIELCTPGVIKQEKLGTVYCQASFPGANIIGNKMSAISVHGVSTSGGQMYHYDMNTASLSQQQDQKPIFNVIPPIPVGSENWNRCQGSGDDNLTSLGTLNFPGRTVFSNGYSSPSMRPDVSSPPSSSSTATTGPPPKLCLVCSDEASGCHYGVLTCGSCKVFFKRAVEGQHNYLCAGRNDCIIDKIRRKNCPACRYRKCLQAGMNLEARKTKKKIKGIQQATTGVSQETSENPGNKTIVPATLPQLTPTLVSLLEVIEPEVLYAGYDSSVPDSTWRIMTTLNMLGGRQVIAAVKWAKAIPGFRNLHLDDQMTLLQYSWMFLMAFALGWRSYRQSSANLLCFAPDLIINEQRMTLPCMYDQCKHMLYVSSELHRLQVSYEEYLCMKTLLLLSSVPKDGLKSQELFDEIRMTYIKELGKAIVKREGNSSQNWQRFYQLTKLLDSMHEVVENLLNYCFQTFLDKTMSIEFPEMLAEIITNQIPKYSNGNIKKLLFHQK

For the compound `CSC(=O)c1c(C(F)F)nc(C(F)(F)F)c(C(=O)SC)c1CC(C)C`, the Potency entry in assay [1], in assay [2], in assay [3], in [4], in assay [5] and in assay [8] was “inactive” in each case. Also, the Potency entry in [11], in [12] and in assay [13] was “inactive” throughout. Further, the outcome in assay [6], in [7], in assay [9] and in assay [10] was inactive.
Consider `O=[N+]([O-])c1cc(C(F)(F)F)c(Cl)c([N+](=O)[O-])c1Nc1ncc(C(F)(F)F)cc1Cl`, for which the Potency result in [1], in [4], in [5], in [8], in assay [11] and in [12] was “inactive” throughout. Also, the Potency result in assay [13] was “inactive”. Moreover, the Potency in assay [2] is 27.3 µM (active); in [14], 0.172 µM (active); in [15], 0.243 µM (active). In addition, the call in assay [6], in [7], in assay [9], in assay [10] and in assay [16] was inactive.
Consider `ClC(Cl)C(Cl)(Cl)Cl`, for which the Potency result in [1], in [2], in [14], in assay [15], in assay [4] and in assay [8] was “inactive” in each case. Besides, the Potency result in assay [11], in assay [12], in assay [13], in [17] and in assay [18] was “inactive” in each case. For the same compound, the call in [6], in assay [7], in [9] and in [10] was inactive.
For `CCN1CCC2(CC1)COc1cc3c(cc12)N(C(=O)c1ccc(-c2ccc(-c4nnc(C)o4)cc2C)cc1)CC3`, the Potency entry in assay [1], in [4], in assay [8], in assay [11], in assay [12] and in [13] was “inactive” in each case. In addition, the Potency in [2] is 56.4 µM (active); in [15], 7.96 µM (active). The compound was called inactive in assay [19], in assay [6], in assay [7], in assay [9], in assay [10] and in assay [16].
For `COc1cnc(OC)n2nc(NS(=O)(=O)c3c(OCC(F)F)cccc3C(F)(F)F)nc12`, the Potency result in assay [1], in assay [2], in assay [14], in assay [15], in [4] and in assay [8] was “inactive” in each case. Further, the Potency entry in [11], in [12], in [13], in assay [17] and in assay [18] was “inactive” in each case. In addition, the call in assay [19], in assay [6], in assay [7], in [9], in assay [10] and in assay [16] was inactive.
On to `CCCCN(CCCC)C(=S)S`, for which the Potency entry in [1], in assay [2], in [4], in [8], in [11] and in assay [12] was “inactive” each time. Also, the Potency result in [13] and in [17] was “inactive” each time. Besides, the outcome in [19], in [6], in assay [7], in assay [9] and in assay [10] was inactive.
As for `CSC(C)(C)/C=N/O`, the Potency entry in assay [1], in assay [3], in assay [14], in assay [15], in assay [4] and in assay [5] was “inactive” each time. For the same compound, the Potency entry in assay [8], in assay [11], in assay [12], in assay [13] and in assay [18] was “inactive” in each case. Also, the result in assay [19], in assay [6], in [7], in assay [9] and in [10] was inactive.
Turning to `CC1(C)C(C=C(Cl)Cl)C1C(=O)OC(C#N)c1ccc(F)c(Oc2ccccc2)c1` (stereo not drawn), the Potency result in [1], in [2], in assay [4], in assay [5], in assay [8] and in [11] was “inactive” throughout. Besides, the Potency result in assay [12] and in assay [13] was “inactive” throughout. Further, in assay [15], the Potency is 54.5 µM (active). Moreover, the outcome in [19], in [6], in assay [7], in assay [9], in assay [10] and in assay [16] was inactive.
